# KDM5B inh = inhibitors of human KDM5B histone demethylase; KDM5B demethylase, FDH-coupled NADH fluorescence (FDH is formaldehyde dehydrogenase); 220,000 tested, 2.6% active; Q9UGL1; Potency, µM (top dose mostly 57.7 µM), actives largely listed as inhibitors; active means well fitted inhibition curve with a large enough effect; further: 0% is about no effect; nearly all actives have a fitted effect of over 70% in size
# Target sequence (Q9UGL1 whole entry, looked up): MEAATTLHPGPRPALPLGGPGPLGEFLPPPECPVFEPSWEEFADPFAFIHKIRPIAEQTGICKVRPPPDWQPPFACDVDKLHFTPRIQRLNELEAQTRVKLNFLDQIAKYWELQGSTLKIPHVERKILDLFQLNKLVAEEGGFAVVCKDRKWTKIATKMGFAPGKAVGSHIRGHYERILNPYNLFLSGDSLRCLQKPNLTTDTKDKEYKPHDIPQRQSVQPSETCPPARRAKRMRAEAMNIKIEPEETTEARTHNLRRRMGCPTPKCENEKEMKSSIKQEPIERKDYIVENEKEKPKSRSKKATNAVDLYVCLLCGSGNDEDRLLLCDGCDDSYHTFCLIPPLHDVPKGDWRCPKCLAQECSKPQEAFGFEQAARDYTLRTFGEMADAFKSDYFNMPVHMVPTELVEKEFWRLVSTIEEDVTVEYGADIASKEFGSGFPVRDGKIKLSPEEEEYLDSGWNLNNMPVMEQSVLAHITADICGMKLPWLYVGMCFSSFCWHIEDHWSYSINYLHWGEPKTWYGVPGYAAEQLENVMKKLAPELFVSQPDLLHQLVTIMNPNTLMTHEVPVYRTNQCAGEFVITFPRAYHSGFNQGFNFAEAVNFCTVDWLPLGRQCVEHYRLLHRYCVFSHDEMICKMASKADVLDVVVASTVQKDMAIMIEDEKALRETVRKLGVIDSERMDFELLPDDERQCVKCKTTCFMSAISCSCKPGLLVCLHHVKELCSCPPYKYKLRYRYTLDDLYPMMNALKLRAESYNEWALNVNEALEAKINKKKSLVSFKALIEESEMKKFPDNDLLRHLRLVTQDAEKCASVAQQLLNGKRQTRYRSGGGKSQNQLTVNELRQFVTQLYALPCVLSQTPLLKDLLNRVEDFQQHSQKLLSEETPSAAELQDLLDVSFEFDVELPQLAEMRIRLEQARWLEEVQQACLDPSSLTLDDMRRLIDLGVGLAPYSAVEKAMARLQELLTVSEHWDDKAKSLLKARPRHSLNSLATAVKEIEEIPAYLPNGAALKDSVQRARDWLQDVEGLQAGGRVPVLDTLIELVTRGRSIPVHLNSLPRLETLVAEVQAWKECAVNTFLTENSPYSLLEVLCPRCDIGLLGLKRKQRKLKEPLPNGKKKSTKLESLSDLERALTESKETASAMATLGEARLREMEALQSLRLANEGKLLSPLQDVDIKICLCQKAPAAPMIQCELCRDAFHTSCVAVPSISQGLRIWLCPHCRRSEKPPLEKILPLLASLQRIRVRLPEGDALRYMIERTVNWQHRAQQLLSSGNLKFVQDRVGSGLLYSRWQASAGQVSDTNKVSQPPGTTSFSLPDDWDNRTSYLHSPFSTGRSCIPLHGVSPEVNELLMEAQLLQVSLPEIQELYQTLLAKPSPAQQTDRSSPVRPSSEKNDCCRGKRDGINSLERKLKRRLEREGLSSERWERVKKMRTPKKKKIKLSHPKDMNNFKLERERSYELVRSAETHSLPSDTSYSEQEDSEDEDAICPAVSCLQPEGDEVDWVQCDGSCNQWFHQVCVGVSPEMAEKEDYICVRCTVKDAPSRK
#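 Measured: NADH fluorescence change, 30 min, RT. System: KDM5BΔAP 200 nM final, H3K4me3 peptide, α-KG, Fe(II), ascorbate, NAD⁺ plus FDH, pH 7.5 HEPES. Compounds: titrated, 10 min pre-incubation with enzyme.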
# Starred values were filed as active, the others as inactive; i = inactive. This is one part of a sample in which hits are shown more often than they occur. Potency means the concentration at half of the fitted maximal effect.
SMILES,KDM5B inh
CCSCCNC(=O)c1c(C)noc1-c1ccc(OC)cc1,i
C=C(Cl)COC(=O)c1ccc2[nH]c(C)c(C)c2c1,i
CCC(N)(C(=O)O)c1cccc(Cl)c1 (stereo not drawn),i
Cc1onc(-c2ccccc2Cl)c1C(=O)N1CCCC2(CNC(=O)O2)C1 (stereo not drawn),i
Cc1ccc2c(c1)cc(C(=O)N1CCc3ccccc3C1)n2C,i
CC(=O)c1ccc(C(=O)N2CC=C(c3ccccc3)CC2)s1,i
C=CCN(CC(F)(F)F)C(=O)c1nc(-c2ccccc2)n(-c2ccccc2)n1,i
CCOc1ccc(C(=O)N2CCCN(c3cc(-c4ccc(Cl)cc4)[nH]n3)CC2)cc1,i
CC(C)NC(=O)CSc1nnc(NC2CC2)s1,i
CCN1CCN(CCC(=O)Nc2sc(-c3ccccc3)cc2C(=O)OC)CC1,i
COc1ccc(NC(=O)c2nn(C)c3c2CCc2sccc2-3)cc1OC,i
CC(C#N)Sc1nnc2c(Cl)cc(C(F)(F)F)cn12 (stereo not drawn),i
Cc1cc(C(=O)N2CCN(S(=O)(=O)c3ccc(F)cc3)CC2)c(C)n1Cc1ccco1,i
Cc1cnc(C(=O)NCc2cccs2)cn1,i
O=C(Nc1ccc(-c2nnc3n2CCCC3)cc1)c1ccc(Cl)cc1,i
Cc1ccccc1Nc1cnc2ccc(-c3cccc(CO)c3)nn12,i
CSc1cccc(NC(=O)Cn2ccn3nc(-c4ccc(F)cc4)c(CO)c3c2=O)c1,i
O=C(O)CSCC(=O)c1c[nH]c2ccccc12,i
O=C(NC1CC1)C1CC(=O)N(c2n[nH]c3cccc(F)c23)C1 (stereo not drawn),i
CN1CC(=O)N(C2CCC2)Cc2c(NC3CCCC3)ncnc21,i
Cc1cccc(CN2CC=C(C(=O)O)CC2)c1,i
CCc1ccccc1NC(=O)C(CC)CC,i
O=C(NC1CCCCC1)c1cc2n(n1)CC(c1ccc(Cl)cc1)OC2 (stereo not drawn),i
CC(NCc1cccc(Oc2nnnn2-c2ccccc2)c1)c1ccccc1 (stereo not drawn),i
N#Cc1sc2ncccc2c1N,i
SMILES,KDM5B inh
Fc1cccc(NC(=S)NCCCCc2ccccc2)c1,i
CCn1nc(C(=O)Nc2cc(S(=O)(=O)N(C)C)ccc2C)c2ccccc2c1=O,i
CC(C)NC(=O)c1nccnc1C(=O)O,i
COc1ccc(-c2ccnc3nc(CC(C)C)nn23)cc1,i
Cc1ccc(NC(=O)c2cc3c(N4CCSCC4)nc(C)cn3n2)cc1,35µM*
Cc1cc(N2CCC3(CCCN(CC4CCC4)C3=O)C2)nc2ccccc12 (stereo not drawn),28µM*
CC(=O)N[C@@H](Cc1c[nH]c2ccccc12)C(=O)NC1CCCCCC1,i
COc1cccc(CCC(=O)N2CCC(c3nc(C4CCOCC4)no3)CC2)c1,i
COc1ccc(C(=O)N2CCC[C@H]2c2nc(-c3ccc(OC)c(OC)c3)no2)cc1OC,i
COCc1ccc2c(c1)c(OC(C)(C)C(=O)NCCN1CCOCC1)nn2Cc1cccnc1,i
CC1CCN(c2ccc(-c3ccc(NS(=O)(=O)c4ccc(Cl)s4)cc3)nn2)CC1,i
CCNC(=O)CC1COCCN1C(=O)c1csc(-c2cccs2)n1 (stereo not drawn),22µM*
Cn1cccc1CN1CCC(N2CCOC2=O)CC1,89µM*
CCCOC(=O)c1[nH]c2c(c1C)C(=O)CCC2,i
CCc1c(C(=O)N[C@@H]2COCC[C@H]2OCc2ccccn2)csc1C,i
C=CCNC(=O)N1CCOC(CN(CC(C)C)C(=O)c2cccc(OC)c2)C1 (stereo not drawn),i
CCNC(=O)NC(=O)CN1CCN(Cc2ccc(C#N)cc2)CC1,i
CN(C)c1nc2c(c(=O)n(C)c(=O)n2C)n1CCc1ccccc1,i
COc1cc(N2C[C@H]3OC(=O)N(Cc4ccccc4OC)[C@H]3C2)ncn1,i
O=C1COc2ccc(-c3ccoc3)nc2CN1Cc1ccccc1,32µM*
O=C(O)C1CCc2nnc(C3CCCN(C(=O)c4ccc5c(c4)OCO5)C3)n21 (stereo not drawn),i
O=C(NCc1ccccc1Cl)c1cc2n(n1)CC(c1ccc(Cl)cc1)OC2 (stereo not drawn),i
COCCOc1ccc(-c2noc([C@@H]3CCCN3Cc3c[nH]c4ccccc34)n2)cn1,i
Cc1ccccc1-c1nc(S(=O)(=O)c2ccc3c(c2)OCCO3)c(NCCN2CCOCC2)o1,i
O=C(Nc1cnc(-c2cccc(Cl)c2)nc1)c1cc(F)cc(F)c1,25µM*
SMILES,KDM5B inh
CCc1cccc(NC(=O)Cn2ccn3nc(-c4ccc(F)cc4)c(CO)c3c2=O)c1,i
Clc1ccc(-c2nnc(CSc3nc4ccc(Cl)cc4[nH]3)o2)cc1,i
Cc1nc(CN2CCN(C(=O)NCc3ccccn3)CC2)cs1,i
COc1ccc(-c2nc(-c3c(C)noc3C)cc3c2cc(C)n3CCN(C)C)cn1,40µM*
O=C(Nc1ccc(Cl)cc1Cl)c1ccc2cncn2c1,28µM*
COC[C@@H]1CN(Cc2c(OC)cccc2OC)C[C@H]1c1ccncc1,i
Cc1ccc(NC(=O)CC(C)(C)CC(=O)O)cc1C,i
COc1ccc(-c2ccnc3nc(CC(C)C)nn23)cc1OC,28µM*
c1ccc(CCc2nnc3sc(-c4ccc5ccccc5n4)nn23)cc1,i
N#Cc1cccnc1NCC(CO)Cc1ccccc1 (stereo not drawn),i
COc1cccc2cc(C(=O)N3CCN(c4ccc(C)cc4)CC3)c(=O)oc12,i
C=CCSC1=N/C(=C\C=C\c2ccccc2)C(=O)S1,i
COC[C@H]1CCCN1Cc1cn(-c2ccccc2C)nc1-c1ccc(OC)c(F)c1,i
NC(=O)c1cn(CC(=O)NCCc2ccccc2F)c2ccccc12,i
Cc1cc(-c2cc3c(nc2-c2ccccc2)nc(C(=O)NC2CCN(C)CC2)n3C)ccn1,32µM*
CC(C)c1noc(-c2ccn3c(CNC(=O)c4ccc(N(C)C)cc4)nnc3c2)n1,22µM*
COc1ccc(-c2nc3c(c(=O)[nH]2)CCN(C(=O)c2ccccc2OC(F)(F)F)C3)cc1,i
Cc1cccc(NC(=O)c2cc3c(N4CCSCC4)nc(C)cn3n2)c1,32µM*
Cc1ccccc1CC(=O)N[C@@H]1CN(c2ccncn2)C[C@H]1CO,i
CCCCn1nc(C(=O)Nc2ccc(C)cc2Br)c2ccccc2c1=O,i
CC(C)CN(C(=O)CN(C)C(=O)Cc1cccc2ccccc12)c1c(N)n(CC(C)C)c(=O)[nH]c1=O,i
